Inconclusive results are not listed. Activity calls are given as the source filed them. Calls come from the whole dose curve; as a rule, active = well fitted curve in the direction sought with a large enough effect in the repeat runs; inconclusive = weak or mixed curves; inactive = no such curve, though single readings can be large; an effect the other way counts as inactive or inconclusive.
Tests used:
[1] = A CellTox Green Cytotoxicity Assay to monitor cytotoxicity in HepG2 cells - 0 hour (AID 1224882); note: nearly all actives have a fitted effect of over 35% in size; note: potency is the fitted concentration of half-maximal effect
Method in brief: (§1)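 Real-time cytotoxicity: fluorescence of a cell-impermeant cyanine dye binding DNA of dead HepG2 cells, measured repeatedly (0–40 h) during compound exposure at 37 C. Cells seeded 600/well with reagent, dosed after 5 h.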

[2] = A CellTox Green Cytotoxicity Assay to monitor cytotoxicity in HepG2 cells - 32 hour (AID 1224883); note: nearly all actives have a fitted effect of over 50% in size; note: potency is the fitted concentration of half-maximal effect
Method in brief: as §1

[3] = A CellTox Green Cytotoxicity Assay to monitor cytotoxicity in HEK293 cells - 8 hour (AID 1224884); note: nearly all actives have a fitted effect of over 35% in size; note: potency is the fitted concentration of half-maximal effect
Method in brief: (§2)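 Fluorescence from a DNA-binding dye excluded by viable cells was measured repeatedly in the same HEK293 wells (600 cells/well) during continuous compound exposure at 37 C. Each assay gives one read point: 0, 8, 16, 24, 32 or 40 h.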

[4] = qHTS RealTime-Glo MT Cell Viability Assay in HepG2 cells - 16 hour (AID 1224885); note: nearly all actives have a fitted effect of over 50% in size
Method in brief: (§3)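 Cell number in HepG2 cultures estimated from NanoLuc luminescence generated by metabolic reduction of a prosubstrate by living cells. The homogeneous, nonlytic format allowed repeated reads at 0, 8, 16, 24, 32 and 40 h of compound exposure.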

[5] = qHTS RealTime-Glo MT Cell Viability Assay in HEK293 cells - 24 hour (AID 1224886); note: top concentration of the series differs between compounds; nearly all actives have a fitted effect of over 50% in size
Method in brief: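 Homogeneous bioluminescent viability format in HEK293 cells (600 cells/well). Following 5 h at 37 C/5% CO2, 23 nL compound was pintooled; the signal was measured repeatedly during 40 h incubation.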

[6] = qHTS RealTime-Glo MT Cell Viability Assay in HEK293 cells - 8 hour (AID 1224887); note: top concentration of the series differs between compounds; nearly all actives have a fitted effect of over 50% in size
Method in brief: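 Luminescence, which tracks viable cell number through reduction of the prosubstrate to a NanoLuc substrate, was read over continuous 37 C culture. Cells (600/well) were premixed with reagent and rested 5 h before 23 nL of compound in DMSO was pinned.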

[7] = A CellTox Green Cytotoxicity Assay to monitor cytotoxicity in HEK293 cells - 16 hour (AID 1224888); note: nearly all actives have a fitted effect of over 35% in size; note: potency is the fitted concentration of half-maximal effect
Method in brief: as §2

[8] = qHTS RealTime-Glo MT Cell Viability Assay in HepG2 cells - 0 hour (AID 1224889); note: nearly all actives have a fitted effect of over 50% in size
Method in brief: as §3

[9] = A CellTox Green Cytotoxicity Assay to monitor cytotoxicity in HepG2 cells - 8 hour (AID 1224890); note: nearly all actives have a fitted effect of over 45% in size; note: potency is the fitted concentration of half-maximal effect
Method in brief: as §1

[10] = qHTS assay to identify small molecule antagonists of the estrogen receptor alpha (ER-alpha) signaling pathway using the BG1 cell line in the presence of 0.1 nM 17-beta-estradiol - cell viability counter screen (AID 1259241); note: nearly all actives have a fitted effect of over 40% in size
Method in brief: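 VM7Luc4E2 cells (endogenous ER-alpha, 4×ERE-luciferase), hormone-starved 5 days in charcoal-stripped FBS, were treated with compounds plus 0.1 nM 17beta-estradiol for 22 hr at 37C; viability read in same wells as CellTiter-Fluor live-cell protease fluorescence.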

Measured: Potency

Cc1ccc2c(ccc3ccccc32)c1
inactive: [1] | [2] | [3] | [4] | [5] | [6] | [7] | [8] | [9] | [10]

CC1(C)[C@H]2CC[C@]1(C)[C@H](O)C2
inactive: [1] | [2] | [3] | [4] | [5] | [6] | [7] | [8] | [9] | [10]

Cc1ccc(C(=O)C(C)CN2CCCCC2)cc1 (stereo not drawn)
inactive: [1] | [2] | [3] | [4] | [5] | [6] | [7] | [8] | [9] | [10]

O=C(Cl)c1ccc([N+](=O)[O-])cc1
inactive: [1] | [2] | [3] | [4] | [5] | [6] | [7] | [8] | [9] | [10]

SC1CCCC1
inactive: [1] | [2] | [3] | [4] | [5] | [6] | [7] | [8] | [9] | [10]

O=c1[nH]cnc2ccccc12
inactive: [1] | [2] | [3] | [4] | [5] | [6] | [7] | [8] | [9] | [10]

O=C(O)COC(=O)Cc1ccccc1Nc1c(Cl)cccc1Cl
inactive: [1] | [2] | [3] | [4] | [5] | [6] | [7] | [8] | [9] | [10]

O=C(Cl)c1c(Cl)cccc1Cl
inactive: [1] | [2] | [3] | [4] | [5] | [6] | [7] | [8] | [9] | [10]

CC(=O)NCCCS(=O)(=O)O
inactive: [4] | [5] | [6] | [8] | [10]
active: [1] 16.9 µM | [2] 16.9 µM | [3] 16.9 µM | [7] 18.9 µM | [9] 18.9 µM

CC(O)C1CCCCC1 (stereo not drawn)
inactive: [1] | [2] | [3] | [4] | [5] | [6] | [7] | [8] | [9] | [10]

O=C(O)C(c1ccc(Cl)cc1)c1ccc(Cl)cc1
inactive: [1] | [2] | [3] | [4] | [5] | [6] | [7] | [8] | [9] | [10]

CN1CCN(C2=Nc3ccccc3Sc3ccc(Cl)cc32)CC1
inactive: [1] | [2] | [3] | [4] | [5] | [6] | [7] | [8] | [9] | [10]

CCCCOC(=O)/C=C\C(=O)OCCCC
inactive: [1] | [2] | [3] | [4] | [5] | [6] | [7] | [8] | [9] | [10]

CCOc1ccc2[nH]cc(C(=O)NCc3ccccc3)c(=O)c2n1
inactive: [1] | [2] | [3] | [4] | [5] | [6] | [7] | [8] | [9] | [10]

N[C@H]1C(O)O[C@H](CO)[C@H](O)[C@@H]1O (stereo partly drawn)
inactive: [1] | [2] | [3] | [4] | [5] | [6] | [7] | [8] | [9] | [10]

COc1ccc(C(C)=O)cc1
inactive: [1] | [2] | [3] | [4] | [5] | [6] | [7] | [8] | [9] | [10]

CCCCCCCCCO
inactive: [1] | [2] | [3] | [4] | [5] | [6] | [7] | [8] | [9] | [10]

C=CC[N+]1([C@H]2C[C@H]3[C@@H]4CC[C@H]5C[C@H](OC(C)=O)[C@@H](N6CCCCC6)C[C@]5(C)[C@H]4CC[C@]3(C)[C@H]2OC(=O)CC)CCCCC1
inactive: [1] | [2] | [3] | [4] | [5] | [6] | [7] | [8] | [9] | [10]

Cc1ccc(C(C)c2ccc(C)c(C)c2)cc1C
inactive: [1] | [2] | [3] | [4] | [5] | [6] | [7] | [8] | [9] | [10]

CCCc1ccccc1
inactive: [1] | [2] | [3] | [4] | [5] | [6] | [7] | [8] | [9] | [10]

CC(C)NCC(O)c1cc(O)cc(O)c1 (stereo not drawn)
inactive: [1] | [2] | [3] | [4] | [5] | [6] | [7] | [8] | [9] | [10]

CN(C)C/C=C(/c1ccc(Br)cc1)c1cccnc1
inactive: [1] | [2] | [3] | [4] | [5] | [6] | [7] | [8] | [9] | [10]

O=C(c1ccc(O)cc1)c1ccc(O)cc1
inactive: [1] | [2] | [3] | [4] | [5] | [6] | [7] | [8] | [9] | [10]

O=C(NN1CCCC1)NS(=O)(=O)c1ccc(Cl)cc1
inactive: [1] | [2] | [3] | [4] | [5] | [6] | [7] | [8] | [9] | [10]

CC(=O)OCCc1ccccc1
inactive: [1] | [2] | [3] | [4] | [5] | [6] | [7] | [8] | [9] | [10]

O=CNc1ccccc1
inactive: [1] | [2] | [3] | [4] | [5] | [6] | [7] | [8] | [9] | [10]

CC(=O)O[C@H]1C[C@@H]2CC[C@@H]3[C@H](CC[C@@]4(C)[C@H]3C[C@H]([N+]3(C)CCCCC3)[C@@H]4OC(C)=O)[C@@]2(C)C[C@@H]1N1CCCCC1
inactive: [1] | [2] | [3] | [4] | [5] | [6] | [7] | [8] | [9] | [10]

NCc1ccccc1
inactive: [1] | [2] | [3] | [4] | [5] | [6] | [7] | [8] | [9] | [10]

N#Cc1cc2ccccc2c2ccccc12
inactive: [1] | [2] | [3] | [4] | [5] | [6] | [7] | [8] | [9] | [10]

Nc1nc(N)c2nc(CNc3ccc(C(=O)N[C@@H](CCC(=O)O)C(=O)O)cc3)cnc2n1
inactive: [1] | [2] | [3] | [4] | [5] | [6] | [7] | [8] | [9] | [10]

CC(CN)CCCN (stereo not drawn)
inactive: [1] | [2] | [3] | [4] | [5] | [6] | [7] | [8] | [9] | [10]

c1ccc(CNCc2ccccc2)cc1
inactive: [1] | [2] | [3] | [4] | [5] | [6] | [7] | [8] | [9] | [10]

OCCC1CCCCN1 (stereo not drawn)
inactive: [1] | [2] | [3] | [4] | [5] | [6] | [7] | [8] | [9] | [10]

CCN1CCC[C@H]1CNC(=O)c1c(OC)ccc(Br)c1OC
inactive: [1] | [2] | [3] | [4] | [5] | [6] | [7] | [8] | [9] | [10]

CC1CCc2cc(F)cc3c(=O)c(C(=O)O)cn1c23 (stereo not drawn)
inactive: [1] | [2] | [3] | [4] | [5] | [6] | [7] | [8] | [10]

O=C(O)C1CCC(C(=O)O)CC1 (stereo not drawn)
inactive: [1] | [2] | [3] | [4] | [5] | [6] | [7] | [8] | [10]

Reference: PubChem BioAssay (Tox21)
